Hits are enriched below; roughly 27% of the tested compounds scored in any of these assays.
CYP2C9 inh = human CYP2C9 inhibition; P11712; CYP2C9 Supersomes, luciferin-H conversion, luminescence; inhibition, % at 5 µM; actives 20% (n = 96,000); AID 777;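 active means blocking of liver enzyme CYP2C9 beyond about 50% at 5 µM, limit read from the data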
EphB4 ephrin blk = EphB4-ephrin-B2 interaction antagonism | P54760 | EphB4 LBD / TNYL-RAW-Alexa532 peptide, fluorescence polarization | inhibition, % at 7 µM | actives 0.15% (n = 97,000) | AID 720;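 active means inhibition above the screen-wide mean inhibition plus 3 SD, cut at about 15% in these data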;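 further: 0% = DMSO wells and 100% = excess unlabeled TNYL-RAW peptide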
CYP2C9 act = activators of human CYP2C9 | P11712 | recombinant CYP2C9, luciferin-H conversion, luminescence; hits give high values; factor 1 = untreated enzyme, 0 = blocked | activation factor at 5 µM | actives 1.4% (n = 96,000) | AID 1024;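 active means activation factor of 2 or more for CYP2C9 at a 5 µM dose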;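 further: 0 = sulfaphenazole-blocked wells and 1 = vehicle-only wells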
CYP2C19 act = cytochrome P450 2C19 (human) activation | activation factor at 5 µM | P33261 | AID 1025 | 96,000 tested, under 10 active | recombinant CYP2C19, luciferin-H EGE luminescence; hits give high values; 0 = fully inhibited enzyme, 1 = untreated enzyme;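 active means activation factor of at least 2 at 5 µM in the primary screen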;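 further: 0 = wells with 2.5 mM tranylcypromine and 1 = vehicle-only wells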
Target sequence (P33261 whole entry, looked up): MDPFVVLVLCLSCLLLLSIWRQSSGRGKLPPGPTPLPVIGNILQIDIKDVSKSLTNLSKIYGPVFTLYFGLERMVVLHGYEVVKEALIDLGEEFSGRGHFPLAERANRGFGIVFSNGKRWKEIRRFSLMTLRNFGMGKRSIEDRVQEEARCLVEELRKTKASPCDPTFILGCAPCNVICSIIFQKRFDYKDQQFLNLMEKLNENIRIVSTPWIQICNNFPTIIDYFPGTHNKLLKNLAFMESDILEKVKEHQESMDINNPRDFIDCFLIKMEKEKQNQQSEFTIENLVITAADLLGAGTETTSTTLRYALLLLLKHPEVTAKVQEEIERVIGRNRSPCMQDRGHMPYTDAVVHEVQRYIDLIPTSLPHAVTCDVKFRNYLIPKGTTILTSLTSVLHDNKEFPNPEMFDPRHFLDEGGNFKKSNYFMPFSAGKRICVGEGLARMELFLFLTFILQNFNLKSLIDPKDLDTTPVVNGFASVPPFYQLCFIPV
CYP2C19 inhib = blocks human cytochrome P450 2C19. P33261. CYP2C19 Supersomes, luciferin-H EGE luminescence, 30 min. inhibition, % at 5 µM. actives 21% (n = 96,000). AID 778;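 active means CYP2C19 inhibition above a set limit at 5 µM in the primary screen, cut at about 50% in these data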;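 further: plate controls were negative control wells for no effect and 2.5 mM tranylcypromine positive control for full effect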
* marks the source's active call; other numbers are inactive results; · = no result given.

SMILES	CYP2C9 inh	EphB4 ephrin blk	CYP2C9 act	CYP2C19 act	CYP2C19 inhib
CCOc1ccc(C(Nc2ccc(C)cc2)P2(=O)OCC(C)(C)CO2)cc1 (stereo not given)	8.7	-6.1	0.9	0.9	7.5
Nc1nc(OCC(F)(F)F)cc(Oc2ccccc2F)n1	14.0	0.3	0.9	0.4	58.6*
C=CCn1c(-c2cc(OC)cc(OC)c2)n[nH]c1=S	15.8	4.2	0.8	0.7	33.3
Cc1nn(C)c(C)c1NC(=O)CCSc1nc(-c2ccco2)cc(C(F)(F)F)n1	59.9*	-6.2	0.4	0.6	37.9
Cn1cc(C(=O)c2ccc(Cl)cc2Cl)cc1C(=O)N/N=C(\N)COc1cccc(C(F)(F)F)c1	61.9*	-0.3	0.4	0.4	64.0*
O=C(CSc1nnnn1C1CCCCC1)Nc1nc2c(s1)CCCC2	34.0	0.3	0.7	0.2	78.4*
C#CCNc1nc(CC)nc2c1nnn2Cc1ccccc1F	10.3	2.4	0.9	0.5	51.5*
O=C(Nc1cccc(O)c1)c1ccccc1	-9.2	4.7	1.1	1.1	-11.3
O=c1cc(-c2ccccc2F)oc2ccccc12	·	5.5	·	·	·
O=C(NCCc1ccncc1)Nc1ccc(Cl)cc1	95.5*	-1.3	0	0	97.0*
Cc1noc(C)c1CSc1nc2ccccc2c(=O)n1-c1ccccc1	84.2*	2.9	0.2	0.6	37.4
O=C(Oc1c(Cl)cc(Cl)c2cccnc12)c1ccco1	-2.2	4.2	1	0.6	43.2
CCC1Oc2ccccc2N(CC(=O)NCCCN2CCOCC2)C1=O (stereo not given)	·	3.3	·	·	·
O=C(NCCN1CCC(Cc2ccccc2)CC1)C1CCCN(S(=O)(=O)c2cnc[nH]2)C1 (stereo not given)	8.4	-7.0	0.9	1.1	-6.4
Cc1cc(C)c(C(=O)C2OC(=O)C(C)(C)C(=O)C2(C)C)c(C)c1 (stereo not given)	89.5*	-1.5	0.1	0.1	91.9*
CSCC[C@H](NC(=O)c1ccc(Cl)c(S(=O)(=O)N2CCCC2)c1)c1nc2ccccc2[nH]1	67.9*	5.9	0.3	0.4	59.0*
COc1ccc(Nc2nc(C(C)(C)C)nc3c2nnn3Cc2ccccc2Cl)cc1OC	·	-2.3	·	·	·
Cn1c(Cc2ccccc2)nnc1SCC(=O)N1CCN(c2ccccc2)CC1	10.9	-0.3	0.9	0.9	11.4
Cc1cc(C)c(C)c(OCCCn2ccnc2)c1	95.2*	-6.4	0	0	100.3*
O=C(NCCc1ccccc1)c1ccco1	·	-3.1	·	·	·
Cc1ccc(Nc2c([N+](=O)[O-])c(=O)n(C)c3ccccc23)cc1C	-19.1	-11.8	1.2	0.4	63.8*
COc1ccc(OCCNS(=O)(=O)c2ccc3oc4ccccc4c3c2)cc1	38.9	-10.3	0.6	0.7	25.7
COc1ccc2c(c1)cc(C)c1nnc(SCC(=O)N3CCN(C(=O)c4ccco4)CC3)n12	-1.0	·	1	1	-3.7
Cc1csc(NC(=O)Cc2c[nH]c3ccccc23)n1	28.1	3.8	0.7	0.6	35.2
COc1ccc(NC(=O)c2c(C)cc(=O)oc2C)c(OC)c1	2.6	1.0	1	1	4.2
SMILES	CYP2C9 inh	EphB4 ephrin blk	CYP2C9 act	CYP2C19 act	CYP2C19 inhib
CS(=O)(=O)N(CCc1ccccc1)CC(N)=O	2.7	-8.7	1	0.9	6.4
O=S(=O)(NCc1ccccc1)c1cnc[nH]1	94.6*	5.7	0.1	0.4	62.2*
Cc1nc2c(cc(Oc3ccc(S(=O)(=O)N4CCOCC4)cn3)c3ccsc32)s1	90.0*	-1.6	0.1	0.2	84.2*
CCOC(=O)c1c(C)n(C)c2ccc(OCC(O)Cn3nc(C)cc3C)cc12 (stereo not given)	73.5*	4.1	0.3	0.2	78.5*
CSCCC(NC(=O)COc1ccccc1)C(=O)N1CCN(c2ccccc2F)CC1 (stereo not given)	78.2*	-4.5	0.2	0.3	74.0*
CCN(CC)CCN1C(=O)c2oc3ccccc3c(=O)c2C1c1cccc(Br)c1 (stereo not given)	41.1	-7.8	0.6	0.6	36.6
CCOC(=O)c1ccc(NCc2ccc3c(c2)OCO3)cc1	49.9	3.7	0.5	0.7	31.7
O=C(NCc1cccnc1)c1c(F)c(F)c(F)c(F)c1F	46.2	9.2	0.5	0.2	80.6*
CCCCCN(C(=O)NC(=O)Nn1cnnc1)S(C)(=O)=O	-8.5	2.5	1.1	1	-3.4
Cc1ccc2oc(NC(=O)N3CCOCC3)cc(=O)c2c1	4.2	·	1	1.1	-5.2
O=C1CCCc2c1cc(C(=O)NCc1ccco1)c(=O)n2-c1ccc(Cl)cc1	-3.0	3.0	1	0.2	83.9*
CCC(CC)NC(=O)CSc1nnc(-c2ccc(OC)cc2)n1C(C)C	20.7	0.5	0.8	1.1	-11.7
CSc1ccccc1-c1nnc(-c2ccccc2)o1	-135.5	-3.3	2.4*	1	2.7
CC(C)(C)c1ccc(C(=O)c2c[nH]c(C(=O)NCC3CCCO3)c2)cc1 (stereo not given)	18.1	8.2	0.8	0.7	27.3
CCOC(=O)C1CCCN(c2cc(C)nc3cc(-c4ccc(F)cc4)nn23)C1 (stereo not given)	66.9*	2.4	0.3	0.6	40.3
N#CC1=C(N)SC(N)=C(C#N)C1c1cccc(Oc2ccccc2)c1	92.3*	10.6	0.1	0.6	42.3
O=C(O)C1CC1c1ccc(Br)cc1 (stereo not given)	-12.9	-1.0	1.1	1.1	-10.9
COc1ccc(Cl)cc1NC(=O)c1ccoc1C	-164.6	-5.5	2.6*	0.9	14.6
O=c1n(Cc2ccccc2F)c2ccccc2n1Cc1ccccc1F	·	-4.5	·	·	·
COc1ccc(C(O)(C(=O)NNc2ccc(C)cc2)c2cccs2)cc1 (stereo not given)	24.1	-2.1	0.8	0.2	76.8*
CN(C)CCCNC(=O)c1ccc(CN(c2ccccc2)S(C)(=O)=O)cc1	64.5*	·	0.4	0.8	20.9
Cc1ccc(-c2nnc3c4ccccc4c(C)nn23)cc1NC(=O)c1ccco1	·	4.5	·	·	·
O=C(NCc1ccc(F)cc1)c1cccc(S(=O)(=O)N2CCCC2)c1	17.4	4.2	0.8	0.9	14.9
COc1ccc(/C(O)=C2\C(=O)C(=O)N(CCN(C)C)C2c2cc(OC)c(OC)c(OC)c2)c(C)c1 (stereo not given)	15.9	-7.6	0.8	0.9	12.4
C/C(N)=C(/C#N)C(=O)CSc1nc2ccccc2[nH]1	10.9	-4.1	0.9	0.3	70.9*
O=C(COc1cccc(NC(=O)c2cccc([N+](=O)[O-])c2)c1)c1ccc(F)cc1	·	0.8	·	·	·
CCc1ccc(NC(=O)C(C)Nc2ccc(S(=O)(=O)NC(C)=O)cc2)cc1 (stereo not given)	10.3	3.4	0.9	0.9	10.6
COC(=O)c1cc(NC2c3ncccc3C(=O)N2Cc2ccccc2)cc(C(=O)OC)c1 (stereo not given)	66.7*	-1.8	0.3	0	95.9*

Screens (PubChem)
